HT1080 IDH1KD tx = toxicity to HT-1080 IDH1 knockdown cells (counter line); hit rate 2% among 360,000; AID 686971; Potency, µM (series often up to 46.1 µM), for the others: at the top dose activity, negative = toxicity, usual class: cytotoxic; HT-1080 IDH1 knockdown viability, ATP luminescence, 48 h;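 further: 0% = DMSO wells and -100% = cell-free medium wells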
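Cytotoxicity counter-line: IDH1KD HT-1080, 48 h, CellTiter-Glo. Curves classed by r2, magnitude and activity.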
DT40 TDP1 CPT = DT40-hTDP1 cell growth loss with CPT. chicken DT40 Tdp1-/-;hTDP1 cells + 20 nM CPT, ATP luminescence, 48 h. hit rate 12% among 420,000. Potency, µM (series often up to 46.2 µM), for inactives: top-dose activity change, negative = growth inhibition, actives largely listed as inhibitors; further: nearly all actives have a fitted effect of over 55% in size
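Chicken DT40 Tdp1-/- cells complemented with human TDP1, 400 cells/well, exposed to compounds plus 20 nM camptothecin for at least 48 h at 37 C; viability read as ATP content by CellTiter-Glo luminescence.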
HT1080NT lethal = kills 2HG-producing HT-1080-NT fibrosarcoma cells | HT-1080-NT fibrosarcoma viability, CellTiter-Glo ATP luminescence, 48 h | Potency, µM (highest dose often 46.1 µM), for inactives: at the highest dose activity, negative = less viability, hits mostly cytotoxic | hit rate 1.6% among 360,000 | AID 686970;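 further: NT is the 2HG producing partner of a matched IDH1 knockdown line; 0% = DMSO-treated cells and -100% = media-only wells without cells; nearly all actives have a fitted effect of over 55% in size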
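HT-1080-NT; 750 cells/well; 5% FBS RPMI; 48 h compound, 37 degrees C; CellTiter-Glo luminescence; curve fitting and curve-class assignment.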
TDP1 cell noCPT = qHTS for Inhibitors of human tyrosyl-DNA phosphodiesterase 1 (TDP1): qHTS in cells in absence of CPT; hit rate 15% among 420,000; Potency, µM (doses to about 46.2 µM), for the others: at the top dose activity change, negative = growth inhibition, actives largely listed as inhibitors; DT40 Tdp1-/- hTDP1 cells, no CPT, ATP luminescence, 48 h; further: nearly all actives have a fitted effect of over 55% in size
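Chicken DT40 Tdp1-/- cells stably complemented with human TDP1 were seeded at 400 cells/well with DMSO in place of 20 nM camptothecin. After compound pinning, cells grew at least 48 hr at 37 °C; viability read by CellTiter-Glo luminescence.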
KB-3-1 tox = kills parental KB-3-1 adenocarcinoma cells | KB-3-1 viability, CellTiter-Glo ATP luminescence, 72 h | Potency, µM (highest dose often 46.1 µM), hits mostly cytotoxic | hit rate 1.4% among 400,000; further: nearly all actives have a fitted effect of over 60% in size
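Cytotoxicity measured as CellTiter-Glo luminescence after 72 h at 37 C. Compound titrations were pinned onto drug-naive KB-3-1 parental adenocarcinoma cells grown in DMEM with 10% FBS, and normalized data fitted to concentration-response curves.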
KB-V1 MDR tox = KB-V1 MDR subline cytotoxicity; KB-V1 MDR cells viability, CellTiter-Glo, 72 h; AID 1347076; Potency, µM (top dose mostly 46.1 µM), actives largely listed as cytotoxic; hit rate 3.4% among 400,000; further: nearly all actives have a fitted effect of over 60% in size
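Cytotoxicity via CellTiter-Glo luminescence after 72 h compound exposure at 37 degrees C. Cells: drug-selected KB-V1 line, DMEM phenol-red free plus 10% FBS. Compounds tested at multiple concentrations; normalized data fitted to concentration-effect curves.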
Active calls of the source: *; i = inactive; ? = inconclusive; . = no result shown. The list is not random: actives were taken first. Their share in the collection is about 19%. The call rests on the fitted dose curve; in most records, active means well fitted curve in the direction sought with a large enough effect; inconclusive means small, poorly fitted or top-dose-only effect, or another doubt; inactive means no such curve, though single readings can be large; an effect the other way counts as inactive or inconclusive. Unless noted, on the % scale 0 is the no-effect control and ±100 the full control effect; potency means the concentration at half of the fitted maximal effect.

SMILES	HT1080 IDH1KD tx	DT40 TDP1 CPT	HT1080NT lethal	TDP1 cell noCPT	KB-3-1 tox	KB-V1 MDR tox
CSc1ccc(CNC(=O)C2(C)CCCN2CC(C)C)cc1 (centres undefined)	12%	18µM*	-2%	16µM*	i	i
Cc1cc([N+](=O)[O-])nn1Cc1noc(C(=O)NCCc2ccccn2)n1	0%	-3%	7%	13%	i	i
CCOC(=O)c1cnc2c(cnn2C)c1Oc1ccc(OC)cc1	-19%	?	-6%	-2%	i	?
COc1cc(N=c2ssnc2Cl)c(OC)cc1Cl	-1%	2.6µM*	?	2.6µM*	i	i
Cc1ccc(N2CCN(C(=O)c3ccccc3NC(=O)/C=C\C(=O)O)CC2)cc1	1%	?	12%	-20%	i	i
CCOC(=O)N1CCN(c2c(N3CCN(c4cccc(C(F)(F)F)c4)CC3)c(=O)c2=O)CC1	-1%	-24%	8%	-25%	i	i
Clc1ccc(OCCCNCc2ccccc2)c(Br)c1	?	15µM*	?	16µM*	i	21µM*
COCCn1c(COc2ccc(OC)cc2)nc2ccccc21	-6%	?	-5%	?	i	8.2µM*
CCCCN1C(=O)c2ccc(C(=O)NCc3ccco3)cc2C1=O	-14%	15%	-6%	4%	i	i
CC1(C)N=C(N)N=C(N)N1c1ccc(Oc2ccc(Cl)cc2)c(Cl)c1	1.3µM*	2.6µM*	2.3µM*	1.5µM*	0.73µM*	i
C=CCn1c(Cc2cccc3ccccc23)n[nH]c1=S	-4%	21µM*	-10%	?	i	18µM*
Cc1ccc(S(=O)(=O)CC(=O)c2ccc3c(c2)OCCO3)cc1	14%	-5%	-8%	-8%	?	i
O=C1NC[C@@H](CCCCN2C[C@H](Cc3ccccc3)N(CC3CCCCC3)C(=O)C2=O)N(Cc2ccccc2)C1=O	-2%	0%	1%	-21%	i	?
CN(C)S(=O)(=O)c1cccc(NC(=O)COc2ccccc2C(=O)Nc2ccccc2)c1	?	18µM*	-30%	9.2µM*	?	16µM*
O=C(C1=C[C@@H](c2ccc(Br)cc2)C[C@@H](OCc2ccc(CO)cc2)O1)N1CCN(Cc2ccccc2)CC1	?	?	-21%	23µM*	?	?
CCOc1ccc(Cl)cc1S(=O)(=O)N1CCN(c2ccc(C)c(C)c2)CC1	-7%	?	3%	?	i	15µM*
COc1ccc(-c2onc3ccc(Cl)cc23)cc1	24%	?	24%	-16%	i	i
Cc1ccc(CN(C(=O)COc2ccc(Br)cc2)c2ccccn2)o1	.	?	.	16µM*	i	?
O=C(Nc1cc(C(=O)Nc2ccccc2C(=O)O)cc(C(=O)Nc2ccccc2C(=O)O)c1)c1ccccc1	13%	-17%	6%	?	i	i
O=C(NC1CCCCC1)C(c1cccs1)N(C(=O)c1ccccn1)c1ccccc1 (centres undefined)	5%	-14%	7%	?	i	i
C=C(C)c1sc(-c2ccc(Cl)cc2)nc1C	16%	-1%	19%	-26%	i	i
COc1cccc(NC(=O)COc2ccc3c(c2)CCC3)c1	-15%	0%	-4%	3%	i	?
COC(=O)c1ccc(NC(=O)c2ccc3nccnc3c2)cc1	-5%	-24%	1%	29µM*	i	i
COc1ccccc1N(C(=O)CCl)c1cn(C(C)=O)c2ccccc12	7.3µM*	4.6µM*	1.5µM*	4.6µM*	?	15µM*
Cc1nc2c(-c3ccccc3)c(C)nn2c(N)c1-c1ccccc1	?	21µM*	?	29µM*	?	?
O=C(NCc1cc([N+](=O)[O-])ccc1O)c1cc(-c2ccncc2)nc2ccccc12	-19%	-25%	-19%	?	i	i

Assay outcomes as filed in PubChem.
